Assay outcomes deposited in PubChem BioAssay by several laboratories.
NSD2 HMT inh: NSD2 (human) methyltransferase inhibition; O96028; NSD2 peptide methylation, AlphaScreen, 120 min; inhibition, % at 12.5 µM; 0.54% of 310,000 active; AID 743445; in the data active means inhibition above about 50%
Casp6 inh: blocks human caspase-6 cleavage activity; P55212; purified caspase-6, Z-VEID-R110 cleavage fluorescence; inhibition, % at 12.5 µM; 0.53% of 350,000 active; AID 686996;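 active means mean inhibition across replicates at least about 35%, with every replicate also reaching that limit, limit read from the data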;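 further: 0% = median of neutral control wells and 100% = no fluorescence left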
Target sequence (P55212 24-179 limits assumed): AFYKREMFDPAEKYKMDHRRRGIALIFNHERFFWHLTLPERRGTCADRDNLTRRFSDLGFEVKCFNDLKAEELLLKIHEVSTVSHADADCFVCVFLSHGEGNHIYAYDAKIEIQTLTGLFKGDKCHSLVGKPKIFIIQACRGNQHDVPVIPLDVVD
Target sequence (P55212 194-293 limits assumed): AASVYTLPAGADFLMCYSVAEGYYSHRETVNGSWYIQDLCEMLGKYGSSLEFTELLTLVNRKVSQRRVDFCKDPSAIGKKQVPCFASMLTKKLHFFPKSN
SUMO HTRF inh: blocks human SUMOylation mediated by UBC9. P63279. HTRF SUMOylation assay, SAE1/SAE2 + UBC9, in vitro. inhibition, % at 35 µM. 0.36% of 290,000 active; in the data active means inhibition above about 50%, passing the limit was not always enough
SIRT5 inh: sirtuin-5 (human) deacylase inhibition | Purified SirT5, succinyl-peptide AMC, trypsin-coupled fluorescence | inhibition, % at 15 µM | AID 652115 | 1.1% of 330,000 active | Q9NXA8; in the data active means inhibition above about 15%
Target sequence (Q9NXA8 whole entry, looked up): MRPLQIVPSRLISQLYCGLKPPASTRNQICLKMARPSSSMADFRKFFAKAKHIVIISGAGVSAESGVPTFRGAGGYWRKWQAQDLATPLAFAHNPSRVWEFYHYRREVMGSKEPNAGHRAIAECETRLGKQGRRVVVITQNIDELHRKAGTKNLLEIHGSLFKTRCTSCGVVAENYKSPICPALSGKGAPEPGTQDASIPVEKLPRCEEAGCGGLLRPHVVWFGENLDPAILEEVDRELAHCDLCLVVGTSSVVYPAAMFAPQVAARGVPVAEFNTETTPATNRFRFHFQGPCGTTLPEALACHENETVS
* = called active by the depositor; . = no result given; ! = not confirmed by another sample. The list is not random: actives were taken first. Their share in the collection is about 1.6%.

SMILES | NSD2 HMT inh | Casp6 inh | SUMO HTRF inh | SIRT5 inh
Cc1ccc(-c2nc3cc(N)ccc3o2)cc1 | -5.3 | . | 51.5* | .
O=C1Nc2cc(C(=O)NCCN3CCCCCC3)ccc2S/C1=C\c1ccccc1 | 31.4 | 99.0* | 4.1 | 0.5
CC(C)N1CCN(Cc2cnc(-c3ccccc3)s2)CC1CCO (configuration not stated) | -1.2 | -3.0 | 12.8 | 22.0*
COCC(=O)Nc1ccc2c(c1)OC[C@H](C)N(Cc1cccnc1)C[C@@H](C)[C@@H](OC)CN(C)C2=O | . | 0.7 | . | 4.3
N#CC(C#N)=C(N)/C(C#N)=C/c1cc(O)c(O)c(O)c1 | . | 41.5* | . | 13.2
C[C@H]1CN([C@@H](C)CO)S(=O)(=O)c2ccc(-c3cccc(F)c3)cc2O[C@H]1CN(C)S(=O)(=O)c1ccc(F)cc1 | . | 1.1 | . | 19.7*
C[C@@H]1CN([C@@H](C)CO)C(=O)c2cc(NC(=O)CCCCCC(=O)Nc3ccccc3N)ccc2O[C@@H]1CN(C)C | . | -1.9 | . | .
CN(CCc1ccccc1)C1CCCN(S(=O)(=O)c2cccc(F)c2)C1 (configuration not stated) | 12.3 | 7.2 | 10.9 | 0.0
COc1ccc(/C(O)=C2/C(=O)C(=O)N(CCCN3CCOCC3)C2c2ccc(OC)cc2)cc1 (configuration not stated) | . | 3.5 | 16.3 | 81.4*
Nc1nc2c(ncn2[C@@H]2O[C@H](CNCc3ccc4ncccc4c3)[C@@H](O)[C@H]2O)c(=O)[nH]1 | . | -0.3 | . | 0.6
CC(C)(C=O)C1=CC(=O)c2ccccc2C1=O | 92.3* | 34.9 | 22.5 | .
CCN1CCN(c2ncnc3c2cnn3-c2ccc(Cl)cc2)CC1 | . | 38.4* | 11.6 | -0.3
COCCCN=C1NN=C(c2cc(C)n(Cc3ccccc3Cl)c2C)CS1 | 52.8* | -5.6 | 11.3 | -1.3
O=C(N/N=C/c1cn(Cc2ccccc2)c2ccccc12)c1cc(O)cc(O)c1 | 4.6 | 52.8* | 11.5 | 2.4
CC(C)NC(=O)N(C)C[C@H]1OCCCC[C@@H](C)Oc2ccc(NC(=O)C3CCCCC3)cc2C(=O)N([C@@H](C)CO)C[C@H]1C | . | -2.0 | . | 5.1
Cc1ccc(C(=O)C2CCN(CC(=O)Nc3nc(C)cs3)CC2)cc1 | 1.2 | 0.5 | 26.5 | 18.6*
COc1ccc(NC(=O)c2cc(C3CC3)nc3c2cnn3C(C)C)cc1OC | . | 3.1 | . | 16.2*
CC(C)C#Cc1ccc2c(c1)O[C@@H](CN(C)C(=O)c1ccccn1)[C@@H](C)CN([C@H](C)CO)S2(=O)=O | . | -2.0 | . | 6.3
O=C(CNCc1ccccc1)NCCCN1CCCC1=O | -2.4 | -2.1 | 15.3 | 17.0*
COC(=O)c1cc(O)cc(OC)c1Oc1cc(C)cc(O)c1C(=O)O | . | 42.6* | . | .
COc1ccccc1NC(=O)COC(=O)/C=C/c1ccccc1[N+](=O)[O-] | -3.4 | . | 10.5 | .
C=CCC[C@H](CCCCC)OC(=O)/C=C/[C@H](O)[C@@H](O)C[C@H](O)CC=C | . | 0.6 | . | 1.6
O=C1CN(S(=O)(=O)c2cccc(F)c2)C[C@@H]2[C@H](c3ccc(-c4ccccc4)cc3)[C@H](CO)N12 | . | 0.1 | . | 2.6
Cc1ccc(NC(=O)C2CCCC2)c(C)c1 | 1.3 | . | . | .
C[C@@H]1CN([C@@H](C)CO)S(=O)(=O)c2ccc(-c3cccc(F)c3)cc2O[C@@H]1CN(C)S(=O)(=O)c1ccc(F)cc1 | . | -0.6 | . | 16.6*
SMILES | NSD2 HMT inh | Casp6 inh | SUMO HTRF inh | SIRT5 inh
COCC(=O)N1[C@H](C#N)[C@H](c2ccccc2-c2cccc(F)c2)[C@H]1CO | . | 4.9 | . | 24.2*
CN(Cc1ccccn1)C(=O)C1CCC(=O)N(Cc2cccc(F)c2)C1 (configuration not stated) | 1.3 | -0.7 | 9.4 | 9.1
Cc1ccc(S(=O)(=O)N[C@@H]2CC[C@@H](CCNC(=O)C3CCCC3)O[C@@H]2CO)cc1 | . | -1.8 | . | 2.0
C[C@H](CO)N1C[C@H](C)[C@H](CN(C)C)OCCCC[C@H](C)Oc2ccc(NS(=O)(=O)c3cn(C)cn3)cc2C1=O | . | -4.9 | . | -6.2
C[C@@H]1CCCCO[C@@H](CN(C)C(=O)Nc2ccc(C(F)(F)F)cc2)[C@H](C)CN([C@H](C)CO)C(=O)c2cc(NS(=O)(=O)c3ccc(F)cc3)ccc2O1 | . | -2.1 | . | -0.5
C[C@H](CO)N1C[C@H](C)[C@@H](CN(C)S(=O)(=O)c2ccccc2)Oc2ccc(NC(=O)CCN3CCOCC3)cc2CC1=O | . | -2.5 | . | -3.6
CON(C)C(=O)CC(CNC(=O)OC(C)(C)C)c1ccc(Cl)cc1 (configuration not stated) | . | -1.0 | . | 21.5*
CCN1/C(=C\c2ccc3cc(C)ccc3[n+]2CC)Sc2cc(C)c(C)cc21 | 53.7* | -25.1 | -1.2 | 2.6
Cc1noc(C)c1NC(=O)N[C@H]1CC[C@@H](CC(=O)Nc2ccc(-c3ccccc3)cc2)O[C@H]1CO | . | -9.8 | . | 1.5
COc1ccc(NC(=O)Nc2ccc3c(c2)C(=O)N([C@H](C)CO)C[C@@H](C)[C@H](CN(C)S(=O)(=O)c2ccccc2)O3)cc1 | . | -4.8 | . | 7.0
CO[C@@H]1CN(C)C(=O)c2ccc(NC(=O)Cc3ccccc3)cc2OC[C@H](C)N(C(=O)c2ccccc2F)C[C@@H]1C | . | . | . | 7.7
O=C(CCn1c(=O)oc2ccccc21)Nc1cccc(Cl)c1 | . | -0.5 | 5.2 | -1.2
CC(C)CCN1CCN(Cc2cnc(N3CCCC3)s2)CC1CCO (configuration not stated) | -0.5 | 2.9 | 3.0 | 38.2*
N/C(=N\OC(=O)COc1ccc(Cl)cc1)c1ccc(Cl)cc1 | -35.7 | -1.8 | 12.6 | -1.0
C[C@@H]1CN([C@H](C)CO)C(=O)c2cc(N(C)C)ccc2O[C@H]1CN(C)C(=O)Nc1ccc(F)cc1 | . | -0.6 | . | 33.7*
CCOc1cccc(C(=O)NC2CCCCC2)c1 | . | -1.5 | 19.6 | 22.1*
CC(=O)N(C)C[C@@H]1Oc2cc(C3=CCCC3)ccc2S(=O)(=O)N([C@@H](C)CO)C[C@@H]1C | . | 0.1 | . | 1.8
Cc1ccc(CNC(=O)CNC(=O)[C@@H]2Cc3ccccc3CN2)cc1 | -0.8 | -2.1 | 12.3 | 36.6*
COc1ccc(C2C3(C#N)C(N)=NC(OC)(OC)C23C#N)cc1 (configuration not stated) | . | 1.1 | 5.7 | 18.3*
NC(=O)c1cc(N)ccc1N1CCCC1 | 50.8* | 5.1 | 18.6 | 1.0
Oc1ccc(N=Nc2ccccc2-c2nn[nH]n2)c(O)c1 | 18.0 | 14.0 | -13.9 | 17.3*
C[C@@H]1CN([C@H](C)CO)C(=O)Cc2cc(NC(=O)Cc3cn(C)c4ccccc34)ccc2O[C@H]1CN(C)C(=O)Nc1ccccc1 | . | -0.5 | . | 3.3
C[c-]1[c-](C)[c-](C)[c-](C)[c-]1C.[Fe].c1cc2nccc(N3CCCC3)[c-]2c1 (configuration not stated) | . | 38.0*! | 41.8 | 1.4
COc1ccc(OC)c(S(=O)(=O)NC(C)CCc2ccccc2)c1 (configuration not stated) | -0.9 | -1.2 | 1.6 | -2.2
